PubChem BioAssay (Tox21)
Inconclusive results are not listed. Activity calls are given as the source filed them. Unless noted, calls follow the shape of the dose curve; as a rule, active = well fitted curve in the direction sought with a large enough effect in the repeat runs; inconclusive = weak or mixed curves; inactive = no such curve, though single readings can be large; an effect the other way counts as inactive or inconclusive.

Columns and labels:
[1] = qHTS assay for small molecule agonists of the p53 signaling pathway (AID 651631; calls by dose curve; also: nearly all actives have a fitted effect of over 15% in size)
How it was run: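 HCT-116 cells carrying a beta-lactamase reporter under p53 response elements were dosed with compound for 16 h at 37 °C. LiveBLAzer B/G FRET substrate was then added for 2 h at room temperature, and fluorescence intensity was read to detect pathway agonism.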

[2] = qHTS assay for small molecules that induce genotoxicity in human embryonic kidney cells expressing luciferase-tagged ATAD5 (AID 651632); also: nearly all actives have a fitted effect of over 15% in size; also: potency is read from the fitted curve at half-maximal effect
How it was run: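 Increased luciferase signal from ATAD5-tagged reporter cells indicates DNA-damage-driven ATAD5 induction. HEK293T cells are treated for 16 hr at 37C before detection with Amplite.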

[3] = qHTS assay for small molecule agonists of the p53 signaling pathway - cell viability (AID 651633; calls by dose curve;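 also: p53RE-bla HCT reporter cells with a stable beta-lactamase p53 reporter; series mostly up to about 83 µM; nearly all actives have a fitted effect of over 30% in size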)
How it was run: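 p53RE-bla cells, seeded at 4,000 per well and rested 5 h at 37 C/5% CO2, received compounds in DMSO for 16 h at 37 C. CellTiter-Glo was then added, and luminescence was read after 30 min at room temperature to gauge cytotoxicity.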

[4] = qHTS assay for small molecules that induce genotoxicity in human embryonic kidney cells expressing luciferase-tagged ATAD5 - cell viability (AID 651634; calls by dose curve; also: nearly all actives have a fitted effect of over 25% in size; also: potency is read from the fitted curve at half-maximal effect)
How it was run: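 Cytotoxicity counterscreen in HEK293T cells bearing an ATAD5-luciferase reporter: live-cell protease activity measured by CellTiter-Fluor fluorescence after 15.5 hr compound exposure.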

[5] = qHTS assay for small molecule disruptors of the mitochondrial membrane potential - cell viability (AID 720634; calls by dose curve;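 also: human HepG2 liver cancer cells; series mostly up to about 83 µM; nearly all actives have a fitted effect of over 20% in size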)
How it was run: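 After overnight attachment at 37 C, HepG2 cells received compound or DMSO vehicle for 1 hr. Viability is then taken from ATP-driven luminescence following a 30 min room-temperature CellTiter-Glo step.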

[6] = qHTS assay to test for compound auto fluorescence at 590 nm (red) in HepG2 cells (AID 720674)
How it was run: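 Intrinsic compound fluorescence in the red window (Ex/Em 540/590 nm) is measured in attached HepG2 cells exposed for 1 hr, DMSO vehicle as baseline, benchmarked to Rose Bengal sodium.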

[7] = qHTS assay to test for compound auto fluorescence at 535 nm (green) in HepG2 cells (AID 720675)
[8] = qHTS assay to test for compound auto fluorescence at 460 nm (blue) in HEK293 cells (AID 720678)
How it was run: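 Auto fluorescence in the blue band was quantified as triamterene equivalency. HEK293 cells were seeded at 2,000/well, dosed after a 4-5 hr attachment, and kept overnight at 37C before the 405/460 nm reading.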

[9] = qHTS assay to test for compound auto fluorescence at 590 nm (red) in HEK293 cells (AID 720679)
How it was run: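 Autofluorescence equivalency to Rose Bengal sodium, 540/590nm, in HEK293 cells exposed overnight to 23 nL compound per well.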

[10] = qHTS assay to test for compound auto fluorescence at 535 nm (green) in HEK293 cells (AID 720680)
[11] = qHTS assay to test for compound auto fluorescence at 460 nm (blue) in HEK293 cell free culture (AID 720681)
How it was run: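 Test compounds were pinned into cell-free culture medium (DMEM with 10% FBS) and fluorescence was read directly at Ex/Em 405/460 nm. Signals were expressed as fluorescence equivalents of triamterene, with DMSO vehicle as control.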

[12] = qHTS assay to test for compound auto fluorescence at 535 nm (green) in HEK293 cell free culture (AID 720682)
How it was run: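 Green-label autofluorescence (485 nm excitation, 535 nm emission) measured on compound added to cell-free culture medium (DMEM, 10% FBS). Output is expressed relative to fluorescein.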

[13] = qHTS assay to test for compound auto fluorescence at 590 nm (red) in HEK293 cell free culture (AID 720683)
How it was run: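 Tox21 10K library compounds were pinned into cell-free DMEM with 10% FBS and fluorescence was read at excitation 540 nm. Activity is expressed as Rose Bengal sodium equivalency.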

[14] = qHTS assay to test for compound auto fluorescence at 590 nm (red) in HepG2 cell free culture (AID 720684)
How it was run: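 Measured in medium alone (MEM containing 10% FBS) following pintool addition of compound; emission at 590 nm with 540 nm excitation, referenced to Rose Bengal sodium.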

[15] = qHTS assay to test for compound auto fluorescence at 460 nm (blue) in HepG2 cell free culture (AID 720685)
How it was run: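 Compound (23 nL) or DMSO pinned into cell-free MEM with 10% FBS; blue fluorescence read at 405/460 nm excitation/emission, expressed as auto-fluorescence equivalency to triamterene.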

[16] = qHTS assay to test for compound auto fluorescence at 535 nm (green) in HepG2 cell free culture (AID 720686)
[17] = qHTS assay to test for compound auto fluorescence at 460 nm (blue) in HepG2 cells (AID 720687)
How it was run: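 Cells (2,000/well in MEM with 10% FBS) attached overnight at 37 C, then were exposed to compound or DMSO for 1 hr at 37 C, 5% CO2. Fluorescence read at Ex/Em 405/460 nm, expressed as triamterene-equivalent signal.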

[18] = molecular target: Glucocorticoid receptor (Homo sapiens) (UniProt P04150); assay: qHTS assay to identify small molecule agonists of the glucocorticoid receptor (GR) signaling pathway (AID 720691; active = well fitted activation curve with a large enough effect in the signal ratio in the repeat runs, not every such curve was filed as active; the % refers to the signal ratio)
Chain of Glucocorticoid receptor (Homo sapiens) (P04150 whole entry, looked up): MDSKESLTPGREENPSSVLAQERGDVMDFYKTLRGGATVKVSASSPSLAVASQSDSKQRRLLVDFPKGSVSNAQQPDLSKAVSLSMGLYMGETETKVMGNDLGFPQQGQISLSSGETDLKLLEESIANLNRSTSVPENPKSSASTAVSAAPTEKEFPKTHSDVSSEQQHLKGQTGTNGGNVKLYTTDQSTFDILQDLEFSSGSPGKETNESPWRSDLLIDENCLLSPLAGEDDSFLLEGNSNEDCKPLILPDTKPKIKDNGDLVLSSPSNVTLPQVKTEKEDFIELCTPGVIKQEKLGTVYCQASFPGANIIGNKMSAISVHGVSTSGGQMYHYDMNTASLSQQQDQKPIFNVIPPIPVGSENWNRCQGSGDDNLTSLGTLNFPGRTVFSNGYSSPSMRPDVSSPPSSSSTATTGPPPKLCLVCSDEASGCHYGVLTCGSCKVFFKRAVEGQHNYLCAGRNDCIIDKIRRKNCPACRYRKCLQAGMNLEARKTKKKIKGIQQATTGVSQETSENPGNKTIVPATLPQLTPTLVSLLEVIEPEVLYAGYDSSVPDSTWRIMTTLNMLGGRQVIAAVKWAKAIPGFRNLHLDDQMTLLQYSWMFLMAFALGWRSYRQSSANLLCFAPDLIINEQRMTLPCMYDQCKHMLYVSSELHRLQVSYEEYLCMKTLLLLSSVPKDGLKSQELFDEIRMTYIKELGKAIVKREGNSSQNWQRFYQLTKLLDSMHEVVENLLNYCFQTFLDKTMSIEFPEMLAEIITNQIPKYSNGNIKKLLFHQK
How it was run: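 Agonist mode in a HeLa line carrying a GRE-controlled beta-lactamase reporter. Compounds act for 18 h at 37 C before a 2 h room-temperature FRET substrate step and fluorescence reading.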

[19] = molecular target: Glucocorticoid receptor (Homo sapiens) (UniProt P04150); assay: qHTS assay to identify small molecule antagonists of the glucocorticoid receptor (GR) signaling pathway (AID 720692; active = well fitted inhibition curve with a large enough effect in the signal ratio in the repeat runs, not every such curve was filed as active; the % refers to the signal ratio)
How it was run: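 Cells plated, rested 4 h at 37 C/5% CO2; compounds in DMSO pin-transferred; dexamethasone added to 5 nM final; 18 h at 37 C; B/G FRET substrate added, 2 h room temperature; fluorescence measured.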

[20] = qHTS assay for small molecule disruptors of the mitochondrial membrane potential (AID 720635)
How it was run: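 HepG2 cells (2,000/well) attached overnight at 37C, then took compound for 1 hr at 37C, 5% CO2. Mito-MPS dye was added for 30 min; fluorescence was read at 490/535 nm (monomers) and 540/590 nm (aggregates).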

Measured: Potency

CCC(=O)OCc1ccc(OC)cc1
not listed: [20]
inactive: all other assays above

CC(C)(O)c1coc(S(=O)(=O)NC(=O)Nc2c3c(cc4c2CCC4)CCC3)c1
not listed: [12] | [15] | [17]
inactive: all other assays above

C1CCCCC1
not listed: [20]
inactive: all other assays above

CC1C(C)(C)C2=C(C(=O)CCC2)C1(C)C (configuration not stated)
not listed: [17] | [20]
inactive: all other assays above

O=C(NC(Cc1cc(=O)[nH]c2ccccc12)C(=O)O)c1ccc(Cl)cc1 (configuration not stated)
not listed: [19] | [20]
inactive: all other assays above

Nc1ccc(N=Nc2ccc(N)cc2)cc1
active: [2] 5.44 µM | [4] 27.3 µM
not listed: [18] | [19] | [20]
inactive: all other assays above

CC1=CC[C@@]23C[C@@H]1C(C)(C)[C@@H]2CC[C@H]3C
not listed: [20]
inactive: all other assays above

CC(C)c1ccc(C#N)cc1
not listed: [17] | [20]
inactive: all other assays above

CCC(C)(C)C(=O)O
not listed: [20]
inactive: all other assays above

O=C(O)CCCc1c[nH]c2ccccc12
not listed: [20]
inactive: all other assays above

C=C(C)c1ccccc1
not listed: [18] | [19] | [20]
inactive: all other assays above

NC(=O)CCCCC(N)=O
not listed: [19] | [20]
inactive: all other assays above

Nc1c(Cl)cc(Cl)cc1[N+](=O)[O-]
not listed: [18] | [19] | [20]
inactive: all other assays above

COc1ccc(-c2cc(C(F)F)nn2-c2ccc(S(N)(=O)=O)cc2)cc1F
not listed: [18] | [19] | [20]
inactive: all other assays above
